Experimental findings from ChEMBL document CHEMBL1961873, “Compounds: GSK PKIS; Assays: Nanosyn kinase panel” (2012) are described below.

Assay [1] has as its target Calcium/calmodulin-dependent protein kinase type II subunit alpha (Homo sapiens) (UniProt Q9UQM7). The conditions noted are these: at 1 µM.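 Further: reported value is a mean percent inhibition of CAMK2A.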
Assay [2] deals with Calcium/calmodulin-dependent protein kinase type II subunit delta (Homo sapiens) (UniProt Q13557). The conditions noted are these: at 0.1 µM.
Assay [3] has the same target. The note with it: at 1 µM.
The target in assay [4] is T1, Calcium/calmodulin-dependent protein kinase type IV (Homo sapiens) (UniProt Q16566).
T1 sequence (whole entry): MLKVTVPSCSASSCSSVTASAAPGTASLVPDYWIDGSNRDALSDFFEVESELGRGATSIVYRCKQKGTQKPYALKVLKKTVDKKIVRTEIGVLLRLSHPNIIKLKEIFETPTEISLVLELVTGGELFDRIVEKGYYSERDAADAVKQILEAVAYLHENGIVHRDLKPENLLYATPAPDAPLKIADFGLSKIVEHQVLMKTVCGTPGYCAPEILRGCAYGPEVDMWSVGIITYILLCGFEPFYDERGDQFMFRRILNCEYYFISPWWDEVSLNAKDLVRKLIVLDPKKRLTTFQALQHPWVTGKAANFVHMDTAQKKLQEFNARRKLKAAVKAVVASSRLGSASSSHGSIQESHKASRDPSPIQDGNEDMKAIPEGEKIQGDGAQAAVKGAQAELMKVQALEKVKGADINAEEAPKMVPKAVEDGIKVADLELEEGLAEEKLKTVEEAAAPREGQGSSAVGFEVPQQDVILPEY
The conditions noted are these: at 0.1 µM.

Assay [5] has as its target T1, Calcium/calmodulin-dependent protein kinase type IV (Homo sapiens). The note with it: at 1 µM.
Assay [6] concerns the target T2, Serine/threonine-protein kinase Chk1 (Homo sapiens) (UniProt O14757).
T2 sequence (whole entry): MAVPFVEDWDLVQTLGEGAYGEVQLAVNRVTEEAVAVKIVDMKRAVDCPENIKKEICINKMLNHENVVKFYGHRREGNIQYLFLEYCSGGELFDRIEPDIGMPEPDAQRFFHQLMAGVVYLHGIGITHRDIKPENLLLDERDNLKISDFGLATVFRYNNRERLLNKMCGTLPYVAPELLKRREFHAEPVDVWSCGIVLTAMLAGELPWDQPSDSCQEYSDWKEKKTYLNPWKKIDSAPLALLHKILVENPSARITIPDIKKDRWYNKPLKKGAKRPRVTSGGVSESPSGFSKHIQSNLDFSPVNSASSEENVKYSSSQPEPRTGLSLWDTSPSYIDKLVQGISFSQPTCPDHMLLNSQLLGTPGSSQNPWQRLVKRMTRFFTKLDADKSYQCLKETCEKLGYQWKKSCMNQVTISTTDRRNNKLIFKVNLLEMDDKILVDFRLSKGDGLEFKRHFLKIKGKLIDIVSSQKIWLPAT
The note with it: at 0.1 µM.

Assay [7] has as its target T2, Serine/threonine-protein kinase Chk1 (Homo sapiens). The note with it: at 1 µM.
Assay [8] concerns the target Serine/threonine-protein kinase Chk2 (Homo sapiens) (UniProt O96017). The note with it: at 0.1 µM.
The target is the same in assay [9]. The note with it: at 1 µM.
Assay [10] addresses Death-associated protein kinase 1 (Homo sapiens) (UniProt P53355). The note with it: at 0.1 µM.
Assay [11] has the same target. The conditions noted are these: at 1 µM.
In assay [12] the target is T3, Serine/threonine-protein kinase DCLK2 (Homo sapiens) (UniProt Q8N568).
T3 sequence (whole entry): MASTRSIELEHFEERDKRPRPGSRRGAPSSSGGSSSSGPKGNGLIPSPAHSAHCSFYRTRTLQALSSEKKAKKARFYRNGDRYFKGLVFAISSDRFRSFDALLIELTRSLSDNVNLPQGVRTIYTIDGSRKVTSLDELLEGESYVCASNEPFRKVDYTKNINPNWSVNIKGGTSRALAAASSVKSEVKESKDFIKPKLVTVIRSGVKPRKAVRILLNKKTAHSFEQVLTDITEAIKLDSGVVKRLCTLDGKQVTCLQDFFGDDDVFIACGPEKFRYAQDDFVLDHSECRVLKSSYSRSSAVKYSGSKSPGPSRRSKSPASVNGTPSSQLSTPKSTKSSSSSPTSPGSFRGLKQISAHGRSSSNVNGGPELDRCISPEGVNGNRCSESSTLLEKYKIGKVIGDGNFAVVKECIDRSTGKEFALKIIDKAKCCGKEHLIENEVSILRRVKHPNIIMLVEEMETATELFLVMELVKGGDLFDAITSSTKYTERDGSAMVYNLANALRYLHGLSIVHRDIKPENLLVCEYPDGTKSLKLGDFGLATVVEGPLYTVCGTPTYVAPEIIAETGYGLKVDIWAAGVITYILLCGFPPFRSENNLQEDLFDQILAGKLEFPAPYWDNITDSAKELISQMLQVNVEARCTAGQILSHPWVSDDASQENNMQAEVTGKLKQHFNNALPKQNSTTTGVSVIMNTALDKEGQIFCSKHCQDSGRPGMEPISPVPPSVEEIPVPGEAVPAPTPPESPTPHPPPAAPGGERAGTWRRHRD
The note with it: at 0.1 µM.

Assay [13] deals with T3, Serine/threonine-protein kinase DCLK2 (Homo sapiens). The conditions noted are these: at 1 µM.
In assay [14] the target is MAP kinase-activated protein kinase 2 (Homo sapiens) (UniProt P49137). The conditions noted are these: at 0.1 µM.
Assay [15] has the same target. The conditions noted are these: at 1 µM.
The target of assay [16] is MAP kinase-activated protein kinase 3 (Homo sapiens) (UniProt Q16644). The note with it: at 0.1 µM.
For assay [17] the target is unchanged. The conditions noted are these: at 1 µM.
For assay [18], the target named is Serine/threonine-protein kinase MARK1 (Homo sapiens) (UniProt Q9P0L2). The conditions noted are these: at 0.1 µM.
The target is the same in assay [19]. The conditions noted are these: at 1 µM.
Assay [20] deals with MAP/microtubule affinity-regulating kinase 3 (Homo sapiens) (UniProt P27448). The conditions noted are these: at 0.1 µM.
MAP/microtubule affinity-regulating kinase 3 (Homo sapiens), sequence (P27448 whole entry, looked up): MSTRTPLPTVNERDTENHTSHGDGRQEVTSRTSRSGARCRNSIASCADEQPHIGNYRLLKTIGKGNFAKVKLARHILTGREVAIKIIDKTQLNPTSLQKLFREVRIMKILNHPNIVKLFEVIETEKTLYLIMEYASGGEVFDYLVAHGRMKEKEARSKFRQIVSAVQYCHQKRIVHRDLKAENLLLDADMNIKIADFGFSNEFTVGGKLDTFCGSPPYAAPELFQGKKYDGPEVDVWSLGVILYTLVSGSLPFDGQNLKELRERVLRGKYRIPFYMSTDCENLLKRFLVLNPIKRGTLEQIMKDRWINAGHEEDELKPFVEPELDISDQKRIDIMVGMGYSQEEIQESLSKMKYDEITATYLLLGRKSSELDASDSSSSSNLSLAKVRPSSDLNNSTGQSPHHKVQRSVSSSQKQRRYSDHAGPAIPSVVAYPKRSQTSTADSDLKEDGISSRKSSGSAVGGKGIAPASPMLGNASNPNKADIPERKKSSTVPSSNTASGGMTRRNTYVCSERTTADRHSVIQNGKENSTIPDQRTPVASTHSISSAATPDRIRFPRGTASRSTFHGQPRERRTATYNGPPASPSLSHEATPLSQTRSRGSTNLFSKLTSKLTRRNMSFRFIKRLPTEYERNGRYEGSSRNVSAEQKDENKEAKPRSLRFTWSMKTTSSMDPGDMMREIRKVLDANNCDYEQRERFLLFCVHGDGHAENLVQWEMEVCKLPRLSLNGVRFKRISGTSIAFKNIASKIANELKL

MAP kinase-activated protein kinase 3 (Homo sapiens), sequence (Q16644 whole entry, looked up): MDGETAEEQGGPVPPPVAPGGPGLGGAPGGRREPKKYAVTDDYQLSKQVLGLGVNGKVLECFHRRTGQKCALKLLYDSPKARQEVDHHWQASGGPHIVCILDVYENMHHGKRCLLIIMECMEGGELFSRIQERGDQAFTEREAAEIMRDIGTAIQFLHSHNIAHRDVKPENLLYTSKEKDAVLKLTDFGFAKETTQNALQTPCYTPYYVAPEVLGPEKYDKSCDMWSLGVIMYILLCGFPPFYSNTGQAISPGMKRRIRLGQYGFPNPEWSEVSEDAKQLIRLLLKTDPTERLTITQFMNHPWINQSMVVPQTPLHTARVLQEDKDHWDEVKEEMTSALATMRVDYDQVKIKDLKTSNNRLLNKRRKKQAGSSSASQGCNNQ
Calcium/calmodulin-dependent protein kinase type II subunit alpha (Homo sapiens), sequence (Q9UQM7 whole entry): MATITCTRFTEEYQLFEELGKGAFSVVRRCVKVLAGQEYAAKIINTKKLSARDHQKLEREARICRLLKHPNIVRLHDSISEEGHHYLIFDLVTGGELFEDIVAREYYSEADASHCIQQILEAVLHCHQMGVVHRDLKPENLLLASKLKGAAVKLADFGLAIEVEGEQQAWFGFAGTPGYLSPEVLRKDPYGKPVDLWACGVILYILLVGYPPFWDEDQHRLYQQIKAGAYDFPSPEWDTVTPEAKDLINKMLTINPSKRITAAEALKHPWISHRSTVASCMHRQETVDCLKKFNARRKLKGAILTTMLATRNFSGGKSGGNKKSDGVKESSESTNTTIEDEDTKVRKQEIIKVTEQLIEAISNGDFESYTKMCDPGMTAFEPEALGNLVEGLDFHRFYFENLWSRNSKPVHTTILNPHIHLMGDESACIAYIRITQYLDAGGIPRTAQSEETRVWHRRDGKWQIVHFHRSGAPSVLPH
Death-associated protein kinase 1 (Homo sapiens), sequence (P53355 whole entry, looked up): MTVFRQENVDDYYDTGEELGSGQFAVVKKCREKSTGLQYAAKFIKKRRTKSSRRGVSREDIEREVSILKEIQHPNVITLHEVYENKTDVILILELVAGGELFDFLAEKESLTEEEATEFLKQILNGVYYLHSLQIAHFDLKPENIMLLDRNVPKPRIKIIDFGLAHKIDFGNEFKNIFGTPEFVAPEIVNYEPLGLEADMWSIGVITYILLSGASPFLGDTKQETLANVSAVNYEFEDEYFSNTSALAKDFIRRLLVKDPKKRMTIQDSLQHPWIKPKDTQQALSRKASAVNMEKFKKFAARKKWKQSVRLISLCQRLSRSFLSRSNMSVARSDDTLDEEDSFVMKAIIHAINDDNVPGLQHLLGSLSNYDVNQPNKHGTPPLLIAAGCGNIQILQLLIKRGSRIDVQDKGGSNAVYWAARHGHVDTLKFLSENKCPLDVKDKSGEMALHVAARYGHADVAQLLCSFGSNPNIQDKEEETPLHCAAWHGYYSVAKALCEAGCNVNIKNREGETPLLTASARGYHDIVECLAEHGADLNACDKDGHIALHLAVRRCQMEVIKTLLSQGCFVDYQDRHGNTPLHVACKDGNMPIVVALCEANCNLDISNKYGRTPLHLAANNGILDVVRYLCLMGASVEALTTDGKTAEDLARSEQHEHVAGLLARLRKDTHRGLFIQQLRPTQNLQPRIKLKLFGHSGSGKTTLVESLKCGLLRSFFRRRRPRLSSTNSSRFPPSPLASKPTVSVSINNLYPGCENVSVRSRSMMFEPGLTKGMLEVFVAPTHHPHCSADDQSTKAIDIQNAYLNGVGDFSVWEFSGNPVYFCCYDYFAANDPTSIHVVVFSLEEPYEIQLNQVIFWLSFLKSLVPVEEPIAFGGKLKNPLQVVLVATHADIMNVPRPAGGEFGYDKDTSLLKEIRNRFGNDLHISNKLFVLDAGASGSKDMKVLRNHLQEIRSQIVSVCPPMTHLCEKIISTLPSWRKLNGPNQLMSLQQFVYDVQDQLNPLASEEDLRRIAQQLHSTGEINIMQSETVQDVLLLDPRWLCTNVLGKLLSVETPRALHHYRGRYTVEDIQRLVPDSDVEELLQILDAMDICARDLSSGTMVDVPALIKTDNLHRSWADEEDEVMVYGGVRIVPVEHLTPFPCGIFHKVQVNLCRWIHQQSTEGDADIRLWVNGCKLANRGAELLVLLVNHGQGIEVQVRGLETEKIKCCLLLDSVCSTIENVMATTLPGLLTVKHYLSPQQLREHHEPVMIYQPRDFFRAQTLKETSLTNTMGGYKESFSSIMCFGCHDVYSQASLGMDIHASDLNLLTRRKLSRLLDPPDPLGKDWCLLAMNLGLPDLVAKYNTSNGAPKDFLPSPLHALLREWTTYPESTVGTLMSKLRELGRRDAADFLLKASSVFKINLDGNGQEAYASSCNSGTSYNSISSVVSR
MAP kinase-activated protein kinase 2 (Homo sapiens), sequence (P49137 whole entry, looked up): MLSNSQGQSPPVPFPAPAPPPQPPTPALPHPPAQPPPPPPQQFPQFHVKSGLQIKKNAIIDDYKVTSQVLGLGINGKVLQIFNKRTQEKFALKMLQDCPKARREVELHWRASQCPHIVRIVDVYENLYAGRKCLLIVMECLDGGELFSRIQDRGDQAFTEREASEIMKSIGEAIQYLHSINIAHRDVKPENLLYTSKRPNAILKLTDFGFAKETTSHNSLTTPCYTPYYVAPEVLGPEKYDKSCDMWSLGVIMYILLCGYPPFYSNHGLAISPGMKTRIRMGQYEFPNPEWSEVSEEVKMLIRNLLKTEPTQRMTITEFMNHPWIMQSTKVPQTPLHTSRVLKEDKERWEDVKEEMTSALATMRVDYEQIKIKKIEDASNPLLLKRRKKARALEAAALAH
Serine/threonine-protein kinase MARK1 (Homo sapiens), sequence (Q9P0L2 whole entry, looked up): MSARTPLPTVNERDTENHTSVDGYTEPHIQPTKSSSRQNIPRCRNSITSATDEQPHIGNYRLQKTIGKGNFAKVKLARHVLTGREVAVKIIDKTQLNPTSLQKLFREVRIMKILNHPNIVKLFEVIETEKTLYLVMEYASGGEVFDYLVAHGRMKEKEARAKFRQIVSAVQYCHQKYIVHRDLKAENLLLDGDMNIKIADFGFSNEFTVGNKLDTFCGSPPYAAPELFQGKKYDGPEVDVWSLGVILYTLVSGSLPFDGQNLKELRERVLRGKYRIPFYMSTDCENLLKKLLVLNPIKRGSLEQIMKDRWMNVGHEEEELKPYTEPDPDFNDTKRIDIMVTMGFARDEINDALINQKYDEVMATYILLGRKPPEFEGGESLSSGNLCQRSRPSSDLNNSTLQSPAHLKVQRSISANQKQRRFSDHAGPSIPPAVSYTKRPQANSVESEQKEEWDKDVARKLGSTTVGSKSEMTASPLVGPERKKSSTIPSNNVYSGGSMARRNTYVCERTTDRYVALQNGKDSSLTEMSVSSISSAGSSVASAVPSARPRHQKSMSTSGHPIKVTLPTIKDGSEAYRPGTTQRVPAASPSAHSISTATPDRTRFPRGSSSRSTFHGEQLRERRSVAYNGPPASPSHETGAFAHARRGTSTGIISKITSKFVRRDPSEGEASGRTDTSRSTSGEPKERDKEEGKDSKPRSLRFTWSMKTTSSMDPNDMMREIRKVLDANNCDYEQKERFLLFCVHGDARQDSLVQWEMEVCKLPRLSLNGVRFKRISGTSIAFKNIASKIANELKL
Serine/threonine-protein kinase Chk2 (Homo sapiens), sequence (O96017 whole entry): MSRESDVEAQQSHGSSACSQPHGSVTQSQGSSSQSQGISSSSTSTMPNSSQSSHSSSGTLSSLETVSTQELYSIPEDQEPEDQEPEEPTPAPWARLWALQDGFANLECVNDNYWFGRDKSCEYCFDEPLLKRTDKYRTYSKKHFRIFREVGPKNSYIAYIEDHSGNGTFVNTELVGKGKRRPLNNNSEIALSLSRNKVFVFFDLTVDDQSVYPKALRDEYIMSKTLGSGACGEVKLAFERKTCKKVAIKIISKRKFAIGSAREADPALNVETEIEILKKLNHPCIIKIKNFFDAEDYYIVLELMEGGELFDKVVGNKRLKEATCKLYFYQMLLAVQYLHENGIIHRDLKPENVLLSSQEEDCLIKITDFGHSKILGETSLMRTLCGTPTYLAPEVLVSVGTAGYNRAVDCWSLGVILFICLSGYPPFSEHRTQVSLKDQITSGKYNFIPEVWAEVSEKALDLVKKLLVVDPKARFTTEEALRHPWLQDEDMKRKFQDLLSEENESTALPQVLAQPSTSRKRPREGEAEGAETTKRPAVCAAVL

For `Cc1ccc(O)cc1Nc1ccnc2cc(-c3ccccn3)ccc12`, the inhibition (usually the relative decrease from the control value, in per cent) is 5.11% in assay [1]; 4.51% in assay [2]; 6.51% in assay [3]; -0.2% in assay [4]; 0.26% in assay [5]; 4.18% in assay [6]. In addition, the inhibition was determined as 4.5% in assay [7]; 3.95% in assay [8]; 5.81% in assay [9]; 3.99% in assay [10]; 5.29% in [11]; 1.56% in assay [12]. Besides, the inhibition in assay [13] turned out to be 2.1%; in [14], 1.91%; in assay [15] it was 1.68%; in assay [16] it was 7.63%; in assay [17], 19.4%; in [18] it was 4.13%. Also, the inhibition in assay [19] was 6.28%; in assay [20], 4.39%.

Consider `CN1CCC(n2cnc(-c3ccc(F)cc3)c2-c2ccnc(Nc3ccccc3)n2)CC1`, for which the inhibition in [1] was 1.68%; in assay [2] it was 0.53%; in [3], 2.35%; in assay [4] it was 0.11%; in assay [5] it was 1.45%; in assay [6], -0.4%. The inhibition in assay [7] came out at 1.3%; in assay [8] it was 1.2%; in assay [9], 2.71%; in [10], 2.63%; in [11], 2.54%; in [12] it was 0.09%. The inhibition was -4.09% in assay [13]; 1% in [14]; 0.41% in assay [15]; 34.8% in [16]; 36.9% in assay [17]; 1.99% in assay [18]. Further, the inhibition in [19] stood at 4.86%; in assay [20] it was 3.17%.

On to `NC(=O)c1sc(-n2cnc3ccc(C(F)(F)F)cc32)cc1OCc1ccccc1Br`, for which the inhibition in assay [1] is 3.63%; in assay [2], 2.57%; in assay [3], 7.23%; in assay [4], 1.31%; in [5], 2.02%; in assay [6] it was -3.21%. In addition, the inhibition in [7] was -0.7%; in [8], 2.54%; in [9], 3.23%; in [10] it was -0.43%; in assay [11] it was -0.59%; in [12], 0.84%. Further, the inhibition in assay [13] is -0.41%; in assay [14], 1.86%; in assay [15] it was 0.94%; in [16], 4.27%; in assay [17] it was 4.34%; in assay [18], 2.69%. Further, the values for the inhibition in assay [19] and in [20] were 4.02% and 0.94%, respectively.

With `COc1cc(Nc2nccc(Nc3ccc4c(C)n[nH]c4c3)n2)cc(OC)c1OC`, the inhibition in assay [1] stood at 4.38%; in [2], 3.41%; in assay [3] it was 3.54%; in assay [4] it was 1.45%; in assay [5] it was 4.68%; in [6] it was 1.45%. Besides, the inhibition in [7] was 3.35%; in assay [8], 1.73%; in [9], 9.02%; in [10], 1.68%; in [11] it was 2.65%; in assay [12] it was -0.29%. Moreover, the inhibition in assay [13] was found to be 2.5%; in [14] it was 0.91%; in [15] it was 0.86%; in assay [16] it was 1.05%; in assay [17], 1.36%; in assay [18], 2.59%. In addition, the inhibition in assay [19] was 8.82%; in assay [20], 3.33%.

Consider `CCn1cc(-c2ccnc3[nH]ccc23)c(-c2cccc(NC(=O)Nc3ccc(OCc4ccccc4)cc3)c2)n1`, for which the inhibition in assay [1] is -2.25%; in assay [2] it was 1.86%; in [3], -0.28%; in assay [4] it was 0.6%; in assay [5], -0.67%; in assay [6], 1.82%. Further, the inhibition in assay [7] was -1.06%; in [8], -0.17%; in assay [9], -0.76%; in assay [10], 1.61%; in assay [11], 1.12%; in [12], -1.87%. Moreover, the inhibition in assay [13] was -0.63%; in [14], -0.39%; in assay [15], -0.71%; in [16], 0.57%; in assay [17], 1.13%; in [18], 0.74%. In addition, the inhibition in assay [19] stood at 3.68%; in assay [20], 1.29%.

Take `COC(=O)Nc1nc2ccc(Oc3ccc(NC(=O)Nc4cccc(Cl)c4)cc3)cc2[nH]1`: the inhibition is -1.94% in assay [1]; 1.3% in assay [2]; 0.37% in assay [3]; 0.3% in assay [4]; -1.27% in assay [5]; -1.18% in assay [6]. Besides, the inhibition in [7] is -8.11%; in [8], 0.39%; in [9] it was 0.53%; in [10] it was 0.42%; in [11], -0.2%; in [12], -0.66%. The inhibition in [13] was 0.75%; in assay [14] it was -0.07%; in assay [15] it was -0.56%; in assay [16], 3.71%; in assay [17], 4.53%; in [18], 0.33%. Moreover, the inhibition in assay [19] came out at 2.88%; in assay [20] it was 0.27%.

Regarding `CCn1c(-c2nonc2N)nc2c(C#CC(C)(C)O)nc(OC[C@H](N)c3ccccc3)cc21`, the inhibition in [1] is 6.26%; in assay [2], 4.52%; in assay [3] it was 8.64%; in assay [4], -0.61%; in [5], 4.09%; in assay [6], 2.81%. Besides, the inhibition was 9.89% in [7]; 4.7% in assay [8]; 11.3% in assay [9]; 2.88% in assay [10]; 4.82% in [11]; -2.25% in [12]. For the same compound, the inhibition stood at 1.52% in assay [13]; 0.63% in assay [14]; 2.99% in assay [15]; 1.45% in assay [16]; 2.95% in assay [17]; 2.28% in assay [18]. Also, the inhibition in assay [19] came out at 27.3%; in assay [20], 4.68%.
